Results reported in PubChem BioAssay AID1645838 (ICCB-Longwood Screening Facility, Harvard Medical School, 2021).
The campaign covered roughly 2,000 compounds. About 100 (5%) were called active. No stated cut-off is given here; in the data, active means z-score above about 2; inactive means the rest. The full list was thinned out, with actives kept by preference.

Assay: modulators of mitochondrial supercomplex assembly, cell-based, luminescence, Hoechst nuclei count (AID 1645838);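 further: control cybrid cells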;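 on z-score: higher means more mitochondrial supercomplex formation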
Settings: Cells, luminescence/Hoechst cell count ratio, supercomplex reporter; for z-score: stronger effect = higher value; for cell count: measured here: cell number, Hoechst nuclei count
[1] = library stock concentration (final well concentration not given) 80 uM
[2] = library stock concentration (final well concentration not given) 400 uM
[3] = library stock concentration (final well concentration not given) 2 mM
[4] = library stock concentration (final well concentration not given) 10 mM
[5] = library stock concentration (final well concentration not given) 46 uM
[6] = library stock concentration (final well concentration not given) 278 uM
[7] = library stock concentration (final well concentration not given) 1.67 mM

CCCCC/C=C\C/C=C\C/C=C\C/C=C\CCCC(=O)N[C@H](C)CO
z-score: -0.466 (inactive)
cell count: 6100

CCCCC/C=C\C/C=C\C/C=C\C/C=C\CCCC(=O)N[C@@H](C)CO
z-score: 0.0527 (inactive)
cell count: 5800

CCCCC/C=C\C/C=C\C/C=C\C/C=C\CCCC(=O)NC(CO)CO
z-score: 4 (active)
cell count: 4470

CNCCCCCCN(C)N(O)N=O
z-score: 0.0102 (inactive)
cell count: 6050

CCCCCCC(=O)O[C@H]1CC[C@H]2[C@@H]3C=CC4=CC(=O)CC[C@]4(C)[C@H]3CC[C@]12C
z-score: -0.283 (inactive)
cell count: 5360

COC1C(OC(=O)NC(=O)CCl)CC[C@]2(CO2)[C@@H]1[C@@]1(C)OC1CC=C(C)C (some centres undefined)
z-score [1]: -0.0262 (inactive)
z-score [2]: 0.199 (inactive)
z-score [3]: 1.06 (inactive)
z-score [4]: 2.72 (active)
cell count [1]: 3980
cell count [2]: 3760
cell count [3]: 3110
cell count [4]: 1800

c1cc2cc(N3CCNCC3)ccc2cn1
z-score: 0.406 (inactive)
cell count: 4610

CCCCC/C=C\C/C=C\C/C=C\C/C=C\CCCC(=O)NCCc1ccc(O)c(O)c1
z-score: 0.0355 (inactive)
cell count: 5380

CS(=O)CCCCN=C=S (centres undefined)
outcome (library stock 10 mM): inactive; censored for cell count
z-score [1]: -0.41 (inactive)
z-score [2]: -0.338 (inactive)
z-score [3]: 0.15 (inactive)
cell count [1]: 6580
cell count [2]: 6460
cell count [3]: 5610

CCCCC/C=C\C/C=C\CCCCCCCC(=O)NCCO
outcome: inactive; censored for cell count

CCCCCCC(=O)CCCCCC/C=C/C[C@@H](O)[C@H](O)[C@@](N)(CO)C(=O)O
z-score: 5.47 (active)
cell count: 4740

CCCCCCCC/C=C\CCCCCCCC(=O)N[C@H](C)CO
z-score: 0.127 (inactive)
cell count: 5170

CCCCC/C=C\C/C=C\C/C=C\C/C=C\CCCC(=O)Nc1ccc([N+](=O)[O-])cc1
z-score: -0.128 (inactive)
cell count: 5210

CCCCC/C=C\C/C=C\C/C=C\C/C=C\CCCC(=O)NCCc1c[nH]c2ccc(O)cc12
z-score: 1.36 (inactive)
cell count: 5300

O=NN(O)N1CCC[C@H]1C(=O)O
z-score: -0.00248 (inactive)
cell count: 5130

CN=C(NS(=O)(=O)c1ccc(Cl)cc1)N1C[C@@H](c2ccccc2)C(c2ccc(Cl)cc2)=N1
z-score: -0.26 (inactive)
cell count: 5290

Cc1sc2c(c1C)C(c1ccc(Cl)cc1)=NC(CC(=O)OC(C)(C)C)c1nnc(C)n1-2 (centres undefined)
z-score [1]: 1.22 (inactive)
z-score [2]: 2.15 (active)
z-score [3]: 4.36 (active)
z-score [4]: 5.69 (active)
cell count [1]: 5120
cell count [2]: 4600
cell count [3]: 3540
cell count [4]: 2860

Cc1sc2c(c1C)C(c1ccc(Cl)cc1)=NC(CC(=O)Nc1ccc(O)cc1)c1nnc(C)n1-2 (centres undefined)
z-score [1]: 1.4 (inactive)
z-score [2]: 3.81 (active)
z-score [3]: 7.81 (active)
z-score [4]: 8.99 (active)
cell count [1]: 5230
cell count [2]: 4010
cell count [3]: 2830
cell count [4]: 2330

Cc1sc2c(c1C)C(c1ccc(Cl)cc1)=NC(CC(N)=O)c1nnc(C)n1-2 (centres undefined)
z-score [5]: 0.632 (inactive)
z-score [6]: 2.69 (active)
z-score [7]: 7.71 (active)
z-score [4]: 10.6 (active)
cell count [5]: 5970
cell count [6]: 4460
cell count [7]: 2880
cell count [4]: 2360

C[N@@+]1(CC2CC2)CC[C@]23c4c5ccc(O)c4OC2C(=O)CC[C@@]3(O)C1C5 (some centres undefined)
z-score [1]: 0.853 (inactive)
z-score [2]: 0.439 (inactive)
z-score [3]: 1.12 (inactive)
z-score [4]: 0.0218 (inactive)
cell count [1]: 4560
cell count [2]: 4560
cell count [3]: 3990
cell count [4]: 4440
